The list is not random: actives were taken first. Their share in the collection is about 11%.
AMA1 RON2 block – AMA1-RON2 (P. falciparum) interaction inhibition. 0.2% of 360,000 active. Potency, µM (top dose mostly 58.2 µM), for inactives: at the top dose activity change, negative = inhibition, most hits filed as inhibitors. AID 720542. AlphaScreen AMA1-biotinylated RON2 peptide binding;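 further: 0% = vehicle wells and -100% = peptide control; nearly all actives have a fitted effect of over 45% in size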
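AMA1 (3D7) with his tag at 25 nM final met compounds first, then biotinylated RON2 peptide at 25 nM; detection used donor plus acceptor beads, 10 µg/mL apiece, read by AlphaScreen after 30 min at room temperature.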
AmpC detergent – inhibitors of E. coli AmpC beta-lactamase with detergent; AmpC hydrolysis of nitrocefin, absorbance 480 nm, 0.01% Triton; 0.041% of 370,000 active; P00811; Potency, µM (series often up to 114 µM), for the others: at the highest dose activity change, negative = inhibition, actives largely listed as inhibitors;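 further: 0% = no-compound wells and -100% = no-enzyme wells; nearly all actives have a fitted effect of over 25% in size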
Target sequence (P00811 whole entry, looked up): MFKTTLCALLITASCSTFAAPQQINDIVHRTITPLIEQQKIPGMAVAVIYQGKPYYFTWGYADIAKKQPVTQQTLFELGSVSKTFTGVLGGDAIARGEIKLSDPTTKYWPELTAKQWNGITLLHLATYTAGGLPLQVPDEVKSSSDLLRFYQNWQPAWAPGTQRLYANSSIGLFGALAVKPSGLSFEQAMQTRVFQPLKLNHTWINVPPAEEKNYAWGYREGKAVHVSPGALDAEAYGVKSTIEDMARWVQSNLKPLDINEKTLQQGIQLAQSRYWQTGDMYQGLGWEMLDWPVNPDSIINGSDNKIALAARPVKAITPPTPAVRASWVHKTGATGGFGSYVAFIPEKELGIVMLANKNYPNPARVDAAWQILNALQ
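AmpC (5.3 nM in the dispensed reagent) in 20 mM phosphate pH 7.0 with 0.01% (detergent screen) or 0.0001% Triton X-100 was preincubated with compounds for 15 min at room temperature. Nitrocefin was then added from an 800 uM solution, and hydrolysis was followed at 480 nm.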
AmpC inh no detg – AmpC beta-lactamase inhibition without detergent; P00811; AmpC nitrocefin hydrolysis, absorbance 480 nm, 0.0001% Triton; Potency, µM (titrated, usually from 57.1 µM), without a hit: top-dose activity change, negative = inhibition, usual class: inhibitors; 0.52% of 330,000 active; AID 485341;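 further: plate controls were no compound for no effect and no enzyme for full effect; nearly all actives have a fitted effect of over 20% in size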
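20 mM phosphate pH 7.0 + 0.01% (detergent screen) or 0.0001% Triton X-100; 5.3 nM AmpC reagent; cpd preinc 15 min RT; nitrocefin (800 uM stock) to start; A480 q20 s × 4 min; Activity was normalised to no-enzyme and no-compound control wells.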
HCV inh – inhibitors of hepatitis C virus infection; Huh7.5.1 HCVcc-Cre infection, luciferase reporter, 44 h; Potency, µM (highest dose often 41.8 µM), inactives show at the top dose activity change, negative = inhibition, most hits filed as inhibitors; 3.4% of 340,000 active
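HCVcc-Cre virus at an moi near 0.5 was added right after compound to cells cultured 4 h from seeding (1,000 cells/well). Luciferase activity was determined 44 h later, 15 min after substrate addition at RT.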
Pf growth 48h – inhibits P. falciparum growth in the first generation, 48 h; P. falciparum luciferase growth in erythrocytes, 48 h; Potency, µM (doses to about 28.7 µM), without a hit: top-dose activity change, negative = inhibition, hits mostly inhibitors; 5.9% of 310,000 active; AID 504832
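Here the parasites carry a stable luciferase gene and grow inside erythrocytes in Albumax-based RPMI medium with compound for one erythrocytic cycle. Activity is scored as loss of luminescent signal.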
Pf growth 96h – P. falciparum growth inhibition at 96 hours. P. falciparum luciferase reporter growth, 96 h. Potency, µM (top dose mostly 28.7 µM), without a hit: at the top dose activity change, negative = inhibition, hits mostly inhibitors. 6.9% of 320,000 active
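P. falciparum expressing integrated firefly luciferase, in erythrocytes at 2% hematocrit, 0.05% parasitemia, incubated with compounds 96 h at 37 C, 5% CO2. Growth inhibition read as loss of luminescence; two-generation exposure targets delayed-death apicoplast inhibitors.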
* marks the source's active call; other numbers are inactive results; ? = inconclusive; . = no result given; [ ] = remark or other dose. The call rests on the fitted dose curve; in most records, active means well fitted curve in the direction sought with a large enough effect; inconclusive means small, poorly fitted or top-dose-only effect, or another doubt; inactive means no such curve, though single readings can be large; an effect the other way counts as inactive or inconclusive. Unless noted, on the % scale 0 is the no-effect control and ±100 the full control effect; potency means the concentration at half of the fitted maximal effect.

SMILES	AMA1 RON2 block	AmpC detergent	AmpC inh no detg	HCV inh	Pf growth 48h	Pf growth 96h
OC1(c2ccccc2)CCN(Cc2ccccc2)C2CCCCC21 (centres undefined)	-6.6%	-10.9%	-7.2%	12.8%	10.4µM*	61.7%
COc1ccc(S(=O)(=O)N2CCCN(S(=O)(=O)c3ccc(OC)c(C)c3)CC2)cc1C	-2.3%	-1.7%	-16.0%	?	12.8%	-11.2%
Cc1ccc(NC(=O)c2ccc(N/N=C/c3cccc(O)c3)c([N+](=O)[O-])c2)cc1	-8.0%	-13.1%	-19.1%	?	?	5.22µM*
Cc1ccc(N2CCN(C(=O)c3noc4c3COc3ccc(C)cc3-4)CC2)c(C)c1	.	-5.2%	.	.	.	.
COc1ccccc1NC(=O)NC1CCCCCCC1	-4.1%	-5.4%	63.5%	-9.4%	-28.0%	11.7µM*
C(=C1/CCCC2=C1Nc1ncnn1C2c1ccccc1)/c1ccccc1 (centres undefined)	.	-0.2%	41.7%	.	11.7µM*	-9.2%
CCc1ccc(N2CC(C)Cn3c2nc2c3c(=O)[nH]c(=O)n2C)cc1 (centres undefined)	-9.4%	2.7%	23.6%	25.1µM*	7.38µM*	2.94µM*
COc1ccc(C(=O)NCc2cc(C)nc3ccccc23)cc1	8.7%	3.2%	-3.8%	15.8µM*	11.0%	11.0%
Cc1ccc(C(=O)/C=C/c2cn(CC(O)CN3CCOCC3)c3ccccc23)cc1 (centres undefined)	4.3%[11.6 µM]	-5.2%	220.3%	?	?	11.7µM*
CCC[N+](CC#CCO)(CC#Cc1ccccc1)CCC	9.1%	1.7%	-13.1%	10.0%	?	?
O=C(Cn1cnc2ccccc21)NC(c1ccccc1)c1ccccc1	11.9%	?	-0.2%	-18.0%	4.15µM*	3.7µM*
O=C(/C(C=Nc1ccc(Br)cc1)=C(/O)c1ccco1)C(F)(F)F	-5.9%[11.6 µM]	-13.3%	-2.6%	-3.2%	227.5%	2.94µM*
COc1ccc(C(=O)NN/C=C/C(=O)c2ccc(Br)cc2)cc1	153.3%	.	.	.	.	.
O=C(Nc1cccc(C(F)(F)F)c1)c1cc(-c2ccc(Cl)cc2)on1	.	20.8%	.	.	.	.
Cc1nn(Cc2ccc(C(=O)NN)o2)c(C)c1Cl	134.2%	2.1%	-5.6%	12.6µM*	-17.9%	?
COc1cnc(-c2ccccc2)nc1Oc1ccc(C(C)(C)C)cc1	-6.4%	-0.3%	25.3%	-0.4%	?	?
COc1ccc(C2=NNC(c3cccnc3)=Nc3ccccc32)cc1	4.4%	-10.3%	-6.8%	-1.5%	-14.5%	6.57µM*
COc1ccccc1-c1cn[nH]c1-c1ccc(OCc2ccccc2)cc1O	55.0%	-1.9%	-45.1%	-19.3%	6.57µM*	3.7µM*
CCOc1ccc(NC(=O)c2sc(-n3nc(C)c(Cc4ccc(Cl)cc4)c3C)nc2C)cc1	.	-5.5%	.	.	.	.
Cc1ccc(Oc2ccc(Cl)cc2NC(=O)c2ccc(F)cc2F)cc1	0.0%	-4.4%	-38.9%	-21.4%	5.22µM*	10.4µM*
CN(C)c1ccc(C=C(C#N)C#N)cc1	-10.4%[2.32 µM]	-6.2%	-11.8%	1.0%	0.9%	?
CCCS(=O)(=O)N1CCC(N2CCN(Cc3ccc(F)cc3)C(=O)C2=O)CC1	.	9.7%	.	.	.	.
Cc1ccccc1OCCCCn1c(-c2ccc(Cl)cc2)nc2ccccc2c1=O	.	-2.0%	.	.	.	.
COc1ccccc1CNC(=O)CS(=O)(=O)Cc1ccccc1	-3.7%	-1.8%	-4.9%	9.2%	8.6%	2.62µM*
CCn1c(=O)c2cc(C(=O)NCc3cc(OC)ccc3OC)sc2c2ccccc21	.	17.6%	.	.	.	.
SMILES	AMA1 RON2 block	AmpC detergent	AmpC inh no detg	HCV inh	Pf growth 48h	Pf growth 96h
CCOC(=O)c1ccc(N2C(=O)c3[nH]nc(-c4ccccc4)c3C2c2cccs2)cc1 (centres undefined)	.	-0.9%	.	.	.	.
CC[N+](CC)(CC#Cc1ccccc1)CC(=O)c1ccc(Cl)cc1	18.5%	?	-7.3%	?	?	?
C/C(=N\NC(=O)COc1ccc(C)cc1Br)c1cc([N+](=O)[O-])cs1	2.0%	-13.2%	1.3%	8.91µM*	?	?
COc1cc2c(cc1OC)CN(Cc1ccccc1)CC2	0.3%	-11.0%	-7.9%	3.8%	1.5%	?
CCC(C(=O)N(C)Cc1ccccc1)n1nc(C)c2sc3ccccc3c2c1=O (centres undefined)	.	-3.3%	.	.	.	.
Cc1cccc(NS(=O)(=O)c2c(C)nc3sccn3c2=O)c1C	.	-8.7%	.	.	.	.
S=c1[nH]c(-c2ccc(Br)cc2)cn1CCc1ccccc1	22.4%	-3.6%	-30.6%	-15.1%	?	13.1µM*
CCN1C(=O)[C@H]2[C@@H](c3ccc(-c4cccc(Cl)c4)c(OC)c3)N[C@@](Cc3ccccc3)(C(=O)OC)[C@H]2C1=O	11.5%	?	13.6%	0.1%	2.08µM*	0.415µM*
O=[N+]([O-])c1ccccc1CNCCc1c[nH]c2ccccc12	?	-9.4%	-23.7%	-8.1%	2.94µM*	-29.3%
COC(=O)c1cc(=O)n(Cc2ccc(F)cc2)c(=Nc2ccccc2)s1	-19.0%	-6.4%	-10.7%	?	?	?
Clc1ccc2c(c1)-c1c(cnc3cc(-c4ccccc4)nn13)CO2	.	1.0%	.	.	.	.
CN(C)c1ccc(SC#N)cc1	-19.6%	1.1%	-17.1%	13.1%	6.57µM*	2.94µM*
Cc1ccc(C(=O)NC2(C(F)(F)F)C(=O)Nc3c2c(=O)[nH]c(=O)n3CCc2ccccc2)cc1 (centres undefined)	.	23.8%	.	.	.	.
COc1ccc(C(=O)C2CCN(CC(=O)NCc3ccccc3)CC2)cc1	2.6%	-7.1%	48.9%	?	-11.6%	12.1%
COCCn1c(SCC(=O)c2cccc(OC)c2)nnc1-c1ccco1	3.3%	?	-5.9%	7.9%	12.6%	13.1µM*
COC(=O)C1=C(c2ccccc2OCc2ccccc2)C[C@@H]2CC[C@H]1N2C(=O)NCc1ccc(C(F)(F)F)cc1	-0.1%	7.7%	-6.6%	10µM*	13.1µM*	?
Cc1ccccc1NC(=O)CCC(=O)N/N=C/c1cccnc1	10.6%	-1.7%	0.0%	2.9%	?	?
